# Screening data from PubChem BioAssay.
# ALR H2O2 inh: inhibitors of human ALR sulfhydryl oxidase, primary screen, biochemical, H2O2 detection, HRP-luminol luminescence, single point | FAD-linked sulfhydryl oxidase ALR (Homo sapiens), P55789 | purified ALR, DTT oxidation | inhibition, % (concentration not given with the values) | 290,000 tested, 3.8% active;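 active = mean replicate inhibition above about 79%, with every replicate also reaching it, limit read from the data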
# Target sequence (P55789 whole entry, looked up): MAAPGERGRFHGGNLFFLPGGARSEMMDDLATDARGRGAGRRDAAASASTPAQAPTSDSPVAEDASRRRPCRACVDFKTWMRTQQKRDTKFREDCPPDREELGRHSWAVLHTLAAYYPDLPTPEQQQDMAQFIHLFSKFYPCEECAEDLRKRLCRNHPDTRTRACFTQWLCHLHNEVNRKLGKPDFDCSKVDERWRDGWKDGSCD
# NSD2 HMT inh: NSD2 histone methyltransferase inhibitors, primary screen, biochemical, AlphaScreen, single concentration, set 2 | 310,000 tested, 0.54% active | Histone-lysine N-methyltransferase NSD2 (Homo sapiens), O96028 | inhibition, % at 12.5 µM | AID 743445, 2014 | NSD2 peptide methylation, 120 min; in the data active = inhibition above about 50%
# CFTR F508del cor: F508del CFTR correction, initial screen, CFBE line, single point; activity (quench increase), % at 7.58 µM; AID 720511, 2013; CFBE cells, YFP halide quenching; stimulated with forskolin plus potentiator P3; % fluorescence drop versus neutral controls; 350,000 tested, 0.36% active;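 active = mean added fluorescence quench of at least 8% versus neutral control, with both replicates also reaching 8%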;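 also: cells transiently co-express mutant CFTR-F508del with the halide-sensitive YFP; corrector assay measuring rescue of mutant channel to the surface after 24 h compound exposure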
# CASP6 VEID inh: human caspase-6 inhibitors, primary screen, biochemical, VEID-R110 fluorescence, single point, set 2; purified caspase-6, Z-VEID-R110 cleavage fluorescence; inhibition, % at 12.5 µM; 350,000 tested, 0.53% active; AID 686996, 2013;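 active = mean inhibition across replicates at least about 35%, with every replicate also reaching that limit, limit read from the data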;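 also: 0% = median of neutral control wells and 100% = no fluorescence left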
# PglD inh: C. jejuni PglD acetyltransferase inhibitors, primary screen, biochemical, DTNB colorimetric, single point; inhibition, % at 12.5 µM; UDP-N-acetylbacillosamine N-acetyltransferase PglD (Campylobacter jejuni); AID 602405, 2012; purified PglD enzyme, DTNB colorimetric CoA detection; 360,000 tested, 0.098% active; in the data active = inhibition above about 16%, passing the limit was not always enough
# Env fusion inh: inhibitors of HIV-1 Env-driven cell-cell fusion, primary screen, HeLa-JRFL effector, CEM21 target cells, luciferase | 360,000 tested, 1.1% active | inhibition, % at 12.3 µM;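 active = mean replicate inhibition score of at least 50 and every replicate individually at or above 50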;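 also: 0% = plate neutral controls and 100% = maraviroc near 300 nM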
# PglD inh SP: PglD acetyltransferase inhibitors, confirmation, biochemical, DTNB absorbance, single point, cherry-picked samples; shares compounds with PglD inh; Purified C. jejuni PglD, DTNB absorbance 412 nm; 320 tested, under 10 active; inhibition, % at 20 µM; AID 743156, 2013;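 active = mean inhibition across replicates of at least 20% with every single replicate also at 20% or more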;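 also: initial rate of CoA release by acetyl transfer from AcCoA to the UDP-4-amino sugar; 0% = median of neutral control wells and 100% = median of positive control wells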
# CASP1 counter: human caspase-1 inhibitors, dose response, selectivity assay for caspase-6 inhibitor project, biochemical, Z-YVAD-R110 fluorescence, cherry-pick, set 2; shares compounds with CASP6 VEID inh; purified caspase-1, Z-YVAD-R110 cleavage fluorescence; activity change, negative = inhibition, % at 35 µM; 100 tested, under 10 active; AID 743289, 2014;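 active = compounds lowering fluorescence whose fitted half-maximal concentration is no more than twice their top tested dose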
# Target sequence (P29466 whole entry, looked up): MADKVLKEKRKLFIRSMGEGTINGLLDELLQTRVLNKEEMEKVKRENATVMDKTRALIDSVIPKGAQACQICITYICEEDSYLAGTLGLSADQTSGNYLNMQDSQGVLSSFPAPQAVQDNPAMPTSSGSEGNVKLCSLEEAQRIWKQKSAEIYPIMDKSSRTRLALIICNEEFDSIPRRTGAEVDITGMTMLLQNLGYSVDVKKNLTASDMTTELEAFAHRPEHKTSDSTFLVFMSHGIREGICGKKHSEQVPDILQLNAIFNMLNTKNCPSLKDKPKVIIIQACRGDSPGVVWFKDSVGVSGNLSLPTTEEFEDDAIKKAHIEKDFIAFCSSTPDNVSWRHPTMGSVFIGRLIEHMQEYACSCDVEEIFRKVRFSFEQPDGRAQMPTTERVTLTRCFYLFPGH
# The depositor's hits bear a star; ? = inconclusive; / = no result shown; [ ] = remark or other dose. Only some compounds are listed: those with a hit (about 4.1% of all), similar ones and a draw of the others.
SMILES,ALR H2O2 inh,NSD2 HMT inh,CFTR F508del cor,CASP6 VEID inh,PglD inh,Env fusion inh,PglD inh SP,others
COC(CNc1cc(=O)oc2ccccc12)OC,5,-1,/,/,23*,-39,1,
Cc1ccc2nc(C)cc(OCC(=O)O)c2c1,-6,-8,/,/,21*,-3,-4,
O=P(c1ccccc1)(c1ccccc1)c1cc(S(=O)(=O)O)ccc1O,-8,29,0,77*,0,-6,/,CASP1 counter=5
Nc1ccccc1SC(CC(=O)c1ccccc1)c1ccc([N+](=O)[O-])cc1 (stereo unspecified),/,2,-3,-1,-1,-145,/,
CCCOc1ccc(S(=O)(=O)NCCN2CCOCC2)c2ccccc12,-9,-1,/,/,23*,/,1,
CO[C@@H]1CN(C)C(=O)c2cc(NC(C)=O)ccc2OC[C@H](C)N(Cc2cccc(F)c2)C[C@@H]1C,/,/,-2,5,1,-10[16.7 µM],/,
CN1[C@H](C(=O)NCCCN2CCOCC2)[C@@H](CO)[C@@H]2Cn3c(ccc(/C=C/c4ccccc4)c3=O)[C@@H]21,/,/,/,/,0,4[16.7 µM],/,
CC(=O)c1ccc(N2CCN(C(=O)c3ccc4c(c3)OCO4)CC2)cc1,3,2,2,2,-4,/,/,
O=Cc1ccc(OCCN2CCCC2=O)cc1,-15,-1,-1,-2,44*,-19,-4,
CC(C)Cc1nc(N2CCN(C(=O)c3ccco3)CC2)c(C#N)c2c1CCC2,5,6,/,/,21*,/,?,
NCc1csc(Nc2cc(Oc3ccccc3)ncn2)n1,/,6,0,6,21*,-6,0,
CCCCNC(=O)Nc1nnc(-c2ccccc2)o1,2,0,/,/,39*,-111,2,
CCOC(=O)c1[nH]c(C)c(C(=O)OCC(=O)N2CCCCC2C)c1C (stereo unspecified),/,2,/,/,23*,-2,-2,
O=C(NCCc1ccc(Cl)cc1)C1CCN(S(=O)(=O)c2cccs2)CC1,-18,7,/,/,21*,-4,0,
O=C1O[C@H](c2ccccc2)[C@H](c2ccccc2)N2[C@H]1[C@@H](C(=O)N1CCCCCCC1)[C@]1(C(=O)Nc3ccc(C#CC4=CCCCC4)cc31)[C@H]2c1ccc(OCCO)cc1,/,/,1,/,/,-16[16.7 µM],/,
C[C@@H]1CN([C@@H](C)CO)C(=O)Cc2cc(NS(C)(=O)=O)ccc2O[C@H]1CN(C)Cc1ccc(Oc2ccccc2)cc1,/,/,3,-1,4,/,/,
Cc1cccc2cc(C3CC(c4ccco4)=NN3C(=O)CCC(=O)O)c(Cl)nc12 (stereo unspecified),40,0,/,22,23*,-4,-6,
Cn1cnnc1SCC(=O)Nc1ncc([N+](=O)[O-])s1,54,35,-1,39*,-5,-15,/,CASP1 counter=-4
COc1ccccc1CNC(=O)c1cc2ccccc2oc1=O,-3,-2,0,1,32*,9,8,
O=C(NC[C@@H]1[C@@H](c2ccccc2)[C@@H](CO)N1Cc1cccnc1)C1CCCCC1,/,/,2,0,/,/,/,
CO[C@@H]1CN(C)C(=O)c2ccc(NC(=O)C3CCOCC3)cc2OC[C@@H](C)N(C(=O)c2ccccc2)C[C@@H]1C,/,/,-1,/,2,2[16.7 µM],/,
N#CCNC1CC(=O)N(c2ccccc2)C1=O (stereo unspecified),/,0,-3,-1,4,5,/,
Cc1ccc(S(=O)(=O)Nc2csc(C)c2C(=O)O)cc1,18,18,0,61*,/,-10,/,CASP1 counter=-3
CC(C)Oc1cc(F)ccc1-c1cc(C(=O)NCC2CCCCC2)[nH]n1,/,-2,3,-1,23*,19,12,
COc1ccc(N=Nc2ccc(CO)cc2)cc1,-11,/,-1,-1,45*,-159,1,
SMILES,ALR H2O2 inh,NSD2 HMT inh,CFTR F508del cor,CASP6 VEID inh,PglD inh,Env fusion inh,PglD inh SP,others
CS(=O)(=O)N1[C@H](C#N)[C@@H](c2ccc(C#Cc3cccc(F)c3)cc2)[C@H]1CO,/,/,-1,1,2,-9[16.7 µM],/,
Cc1noc(C)c1S(=O)(=O)Nc1ccc2c(c1)CC(=O)N([C@H](C)CO)C[C@@H](C)[C@@H](CN(C)S(=O)(=O)c1cccs1)O2,/,/,-1,-4,0,4[16.7 µM],/,
O=c1oc2ccccc2cc1-c1ccccc1,-8,-3,-1,1,24*,-38,-9,
COc1ccc2c3c([nH]c2c1)[C@@H](CO)N(C(=O)c1ccccc1)CC31CCN(C)CC1,/,/,-1,0,/,/,/,
CN(C)C(=O)c1ccc(-c2ccc([C@@H]3[C@@H](CO)N4CCCCN(C(=O)C5CCCC5)C[C@H]34)cc2)cc1,/,/,-4,4,-38,/,/,
O=C(CSc1nc(=O)n(CCCN2CCOCC2)c2c1CCCC2)Nc1ccc(F)c(F)c1,10,2,-4,3,-4,-10,/,
CC(C)(C)c1ccc(NC(=O)COC(=O)c2ccc([N+](=O)[O-])s2)cc1,/,17,/,/,3,5,/,CASP1 counter=-9
COc1ccc(-c2cnc3c(c2)C(=O)N([C@H](C)CO)C[C@H](C)[C@H](CN(C)S(=O)(=O)c2ccc(OC)cc2)O3)cc1,/,/,-1,/,/,13[16.7 µM],/,
COc1cc(/C=N/NC(=O)c2ccncc2)c([N+](=O)[O-])cc1OC,/,3,-2,1,/,5,/,
C[C@@H]1CN([C@H](C)CO)C(=O)c2cc(NS(=O)(=O)c3ccccc3)ccc2O[C@H]1CN(C)C(=O)Nc1ccc(C(F)(F)F)cc1,/,/,-1,/,/,-15[16.7 µM],/,
CC[N+](CC)(CC)CC(=O)Nc1ccc(SC(F)F)cc1,-11,/,-4,-7,-1,3,/,
CCOc1nc(-c2ccccc2)ccc1-c1noc(-c2cccs2)n1,15,-1,/,/,21*,-9,-9,
[O-][n+]1onc2c1CCc1c-2nn(-c2ccccc2Cl)[n+]1[O-],-3,4,-2,82*,/,/,/,CASP1 counter=-1
Cn1nc([N+](=O)[O-])nc1N1CCOCC1,-65,-5,/,/,21*,-18,1,
Nc1cc(=O)[nH]c(=S)n1-c1cccc(C(F)(F)F)c1,-1,/,/,/,44*,-47,0,
